# Results: PubChem BioAssay (EPA / NIEHS)
# Where “and” joins values, the source holds several entries; their conditions need not be identical. Identical values can stand only once. Inconclusive results are not listed. Where a structure was tested more than once in an assay, its records may differ in their call. Calls of active or inactive are those of the source. How the source made its calls: active means hit-call score of the fitted dose curve at least 0.9, where 1 is the maximum; inconclusive means response in the unintended direction; inactive means score below 0.9.
# What was measured:
# [1] = molecular target: human Constitutive Androstane Receptor (CAR), NR1I3 (gene 9970) (UniProt Q14994); assay: NVS_NR_hCAR_Antagonist: NovaScreen (NVS) Nuclear Receptor Binding Assay for human Constitutive Androstane Receptor Antagonism (CAR) (AID 2283344)
# Chain of human Constitutive Androstane Receptor (CAR), NR1I3 (gene 9970) (Q14994 whole entry, looked up): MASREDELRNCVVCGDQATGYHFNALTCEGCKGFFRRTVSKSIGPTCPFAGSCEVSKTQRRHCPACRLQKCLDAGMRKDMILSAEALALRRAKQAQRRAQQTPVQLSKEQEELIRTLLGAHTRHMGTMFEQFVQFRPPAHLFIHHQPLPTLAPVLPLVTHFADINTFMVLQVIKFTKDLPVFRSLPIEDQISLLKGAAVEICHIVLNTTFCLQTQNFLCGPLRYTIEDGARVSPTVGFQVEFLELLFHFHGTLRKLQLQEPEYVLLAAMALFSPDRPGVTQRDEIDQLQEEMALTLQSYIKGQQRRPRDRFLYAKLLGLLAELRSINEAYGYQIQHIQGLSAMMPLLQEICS
# Summary of the method: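 Single 25 uM duplicate primary screen, with concentration-series follow-up on actives. Cell-free binding format run in antagonist mode, TR-FRET signal taken 1 h post-dose; activity is signal loss relative to DMSO.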
# [2] = molecular target: Estrogen receptor (Homo sapiens) (UniProt P03372); assay: OT_ER_ERaERa_1440: Odyssey Thera (OT) 24-hour HEK293T Protein-Complementation Assay for Estrogen Receptor-alpha/-alpha Homodimer (AID 2283349);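 further: hits raise fluorescence above DMSO for agonists and antagonists alike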
# Chain of Estrogen receptor (Homo sapiens) (P03372 whole entry, looked up, the tested form may be a part): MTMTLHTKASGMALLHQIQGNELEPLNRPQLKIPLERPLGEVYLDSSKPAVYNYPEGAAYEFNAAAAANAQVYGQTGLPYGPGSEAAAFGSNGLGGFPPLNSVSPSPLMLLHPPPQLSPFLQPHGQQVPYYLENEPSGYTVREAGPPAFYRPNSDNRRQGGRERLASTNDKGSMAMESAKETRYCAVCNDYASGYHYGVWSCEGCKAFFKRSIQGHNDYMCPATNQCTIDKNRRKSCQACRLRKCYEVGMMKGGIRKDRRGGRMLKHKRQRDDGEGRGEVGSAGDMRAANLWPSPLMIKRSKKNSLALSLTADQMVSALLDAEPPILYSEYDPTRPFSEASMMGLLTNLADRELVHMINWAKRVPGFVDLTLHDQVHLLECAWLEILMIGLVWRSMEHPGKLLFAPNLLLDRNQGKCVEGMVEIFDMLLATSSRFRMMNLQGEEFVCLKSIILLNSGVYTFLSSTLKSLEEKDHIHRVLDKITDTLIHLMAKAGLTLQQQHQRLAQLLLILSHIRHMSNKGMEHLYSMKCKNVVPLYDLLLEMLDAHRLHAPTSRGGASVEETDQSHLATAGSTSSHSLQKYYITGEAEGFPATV
# Summary of the method: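 Stably transfected HEK293T; ERα LBD homodimer PCA. 24 h dosing, fluorescence intensity read, gain-of-signal vs DMSO.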
# [3] = molecular target: Bile acid receptor (Homo sapiens) (UniProt Q96RI1); assay: NVS_NR_hFXR_Antagonist: NovaScreen (NVS) Nuclear Receptor Binding Assay for human Farnesoid X Receptor Antagonism (FXR) (AID 2283350)
# Summary of the method: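 Antagonist-format time-resolved FRET binding assay with extracted human receptor protein, read 1 hour after compound addition. Compounds first screened at 25 uM in duplicate, then actives tested in concentration series, with loss of signal relative to DMSO.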
# [4] = molecular target: Estrogen receptor (Homo sapiens) (UniProt P03372); assay: OT_ER_ERaERa_0480: Odyssey Thera (OT) 8-hour HEK293T Protein-Complementation Assay for Estrogen Receptor-alpha/-alpha Homodimer (AID 2283351);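 further: rise in fluorescence from reassembled reporter fragments on ERα LBD homodimer in nucleus or whole cell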
# Summary of the method: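 Read-out: fluorescence intensity rise relative to DMSO, nuclear for agonists, nuclear plus cytoplasmic for antagonists. Construct is the ERα LBD (aa 310-547) homodimer fragment-complementation pair, stably expressed in HEK293T; exposure 8 h.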
# [5] = molecular target: Estrogen receptor (Homo sapiens) + Estrogen receptor beta (Homo sapiens) (UniProt P03372+Q92731); assay: OT_ER_ERaERb_0480: Odyssey Thera (OT) 8-hour HEK293T Protein-Complementation Assay for Estrogen Receptor-alpha/-beta Heterodimer (AID 2283352)
# Chain of Estrogen receptor (Homo sapiens) + Estrogen receptor beta (Homo sapiens) (P03372 whole entry, looked up): as the sequence (P03372 whole entry, looked up, the tested form may be a part) above
# Chain of Estrogen receptor (Homo sapiens) + Estrogen receptor beta (Homo sapiens) (Q92731 whole entry, looked up): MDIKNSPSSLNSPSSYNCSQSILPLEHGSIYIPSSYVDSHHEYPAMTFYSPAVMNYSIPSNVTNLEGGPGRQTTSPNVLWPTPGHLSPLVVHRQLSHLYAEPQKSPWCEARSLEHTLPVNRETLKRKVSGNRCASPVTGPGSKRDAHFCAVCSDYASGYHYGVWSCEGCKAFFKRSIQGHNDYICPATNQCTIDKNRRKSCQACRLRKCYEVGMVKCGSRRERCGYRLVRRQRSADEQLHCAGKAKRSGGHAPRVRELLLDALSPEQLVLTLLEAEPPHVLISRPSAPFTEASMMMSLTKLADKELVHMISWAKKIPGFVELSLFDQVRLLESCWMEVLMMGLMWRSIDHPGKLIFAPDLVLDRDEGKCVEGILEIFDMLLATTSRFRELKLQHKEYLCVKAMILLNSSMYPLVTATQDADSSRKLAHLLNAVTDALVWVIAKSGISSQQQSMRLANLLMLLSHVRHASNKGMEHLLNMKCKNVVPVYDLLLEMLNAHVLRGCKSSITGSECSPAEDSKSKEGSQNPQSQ
# Summary of the method: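 Compound added to HEK293T cells carrying split-reporter-tagged ER-alpha and ER-beta LBDs, incubated 8 hours, then imaged by laser scanning cytometer. Signal rise in nucleus, or nucleus and cytoplasm, over vehicle was fitted in the positive direction.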
# [6] = molecular target: Estrogen receptor beta (Homo sapiens) (UniProt Q92731); assay: OT_ER_ERbERb_0480: Odyssey Thera (OT) 8-hour HEK293T Protein-Complementation Assay for Estrogen Receptor-beta/-beta Homodimer (AID 2283357);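 further: active means signal gain over DMSO baseline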
# Chain of Estrogen receptor beta (Homo sapiens) (Q92731 whole entry, looked up, the tested form may be a part): as the sequence (Q92731 whole entry, looked up) above
# Summary of the method: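 Fluorescence gain from complemented reporter fragments on ER-beta LBD homodimer in HEK293T was quantified against DMSO controls after 8 h treatment, fixation in 4% formaldehyde and Draq5 staining.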
# [7] = NVS_IC_rCaBTZCHL: NovaScreen (NVS) Ion Channel Assay for Calcium Channel, Type L, Benzothiazepine Site (CaBTZCHL) (AID 2283337)
# Summary of the method: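 Rat cortical membrane preparation, cell-free. Radioligand displaced by test chemical; 1.5 h incubation; filtration, scintillation count. DMSO = negative control/baseline. Primary: duplicate, 25 uM; secondary: concentration series.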
# NCBI gene 100848466 = assay: NVS_NR_bPR: NovaScreen (NVS) Nuclear Receptor Binding Assay for bovine Progextron Receptor (PR) (AID 2283343);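 on AC50: actives lower bound radioligand signal below DMSO meaning displacement of the label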
# Summary of the method: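 Steps: bovine uterine membranes were dosed with chemical alongside radioligand, incubated 18 hours, then radiodetected by scintillation counting. Initial testing used 25 uM in duplicate; confirmed actives were rerun as concentration series.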
# [8] = molecular target: chimpanzee Androgen Receptor (AR), AR (gene 747460) (UniProt O97775); assay: NVS_NR_cAR: NovaScreen (NVS) Nuclear Receptor Binding Assay for chimpanzee Androgen Receptor (AR) (AID 2283346);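 further: radioligand displacement from AR measured by scintillation counting in a cell-free assay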
# Chain of chimpanzee Androgen Receptor (AR), AR (gene 747460) (O97775 whole entry, looked up): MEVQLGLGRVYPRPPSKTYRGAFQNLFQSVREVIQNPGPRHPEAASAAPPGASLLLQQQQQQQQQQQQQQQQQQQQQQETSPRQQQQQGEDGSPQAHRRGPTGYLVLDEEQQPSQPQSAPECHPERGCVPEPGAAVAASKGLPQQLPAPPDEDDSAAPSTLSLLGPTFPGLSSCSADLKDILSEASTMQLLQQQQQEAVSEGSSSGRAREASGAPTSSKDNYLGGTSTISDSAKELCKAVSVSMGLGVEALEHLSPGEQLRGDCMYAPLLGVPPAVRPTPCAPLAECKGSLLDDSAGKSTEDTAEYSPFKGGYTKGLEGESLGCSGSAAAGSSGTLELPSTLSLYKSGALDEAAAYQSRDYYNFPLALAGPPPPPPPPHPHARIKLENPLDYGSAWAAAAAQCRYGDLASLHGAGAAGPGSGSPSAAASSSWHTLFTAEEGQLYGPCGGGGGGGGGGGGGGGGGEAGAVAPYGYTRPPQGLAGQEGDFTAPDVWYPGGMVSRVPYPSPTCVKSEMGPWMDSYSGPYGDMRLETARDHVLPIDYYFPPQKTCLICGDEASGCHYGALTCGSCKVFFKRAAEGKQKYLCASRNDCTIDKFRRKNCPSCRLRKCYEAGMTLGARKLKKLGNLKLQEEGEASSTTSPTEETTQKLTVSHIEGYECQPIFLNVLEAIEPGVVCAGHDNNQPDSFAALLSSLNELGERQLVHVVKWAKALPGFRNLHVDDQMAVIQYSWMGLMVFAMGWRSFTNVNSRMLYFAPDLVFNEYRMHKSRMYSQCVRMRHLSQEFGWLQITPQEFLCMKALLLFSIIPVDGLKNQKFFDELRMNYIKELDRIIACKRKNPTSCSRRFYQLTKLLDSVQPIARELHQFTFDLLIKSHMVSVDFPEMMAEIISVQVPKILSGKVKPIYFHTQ
# Summary of the method: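 Cell-free radioligand displacement using receptor protein extracted from Sf9/Sf21 cells; bound radioligand measured by scintillation counting 72 hours after chemical dosing. Loss of signal versus DMSO baseline indicates binding; primary screen single-concentration in duplicate at 25 uM, actives followed in concentration series.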
# [9] = tested on: guinea pig Histamine Receptor (H2), gene 100729734; assay: NVS_GPCR_gH2: NovaScreen (NVS) G Protein-Coupled Receptor Assay for guinea pig Histamine Receptor (H2) (AID 2283342)
# Summary of the method: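 Guinea pig striatal membrane preparation with specific radioligand; bound counts measured by filtration and scintillation 1 h post-dosing, DMSO as baseline. Chemicals passing a 25 uM duplicate screen were titrated to a 50 uM maximum.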
# [10] = molecular target: Androgen Receptor/SRC-1 Co-activator, AR (gene 367) (UniProt P10275); assay: OT_AR_ARSRC1_0960: Odyssey Thera (OT) 16-hour HEK293T Protein-Complementation Assay for Androgen Receptor/SRC-1 Co-activator (AID 2283353);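 further: actives raise the signal above DMSO so potency reflects increased AR and SRC-1 complex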
# Chain of Androgen Receptor/SRC-1 Co-activator, AR (gene 367) (P10275 whole entry, looked up, the tested form may be a part): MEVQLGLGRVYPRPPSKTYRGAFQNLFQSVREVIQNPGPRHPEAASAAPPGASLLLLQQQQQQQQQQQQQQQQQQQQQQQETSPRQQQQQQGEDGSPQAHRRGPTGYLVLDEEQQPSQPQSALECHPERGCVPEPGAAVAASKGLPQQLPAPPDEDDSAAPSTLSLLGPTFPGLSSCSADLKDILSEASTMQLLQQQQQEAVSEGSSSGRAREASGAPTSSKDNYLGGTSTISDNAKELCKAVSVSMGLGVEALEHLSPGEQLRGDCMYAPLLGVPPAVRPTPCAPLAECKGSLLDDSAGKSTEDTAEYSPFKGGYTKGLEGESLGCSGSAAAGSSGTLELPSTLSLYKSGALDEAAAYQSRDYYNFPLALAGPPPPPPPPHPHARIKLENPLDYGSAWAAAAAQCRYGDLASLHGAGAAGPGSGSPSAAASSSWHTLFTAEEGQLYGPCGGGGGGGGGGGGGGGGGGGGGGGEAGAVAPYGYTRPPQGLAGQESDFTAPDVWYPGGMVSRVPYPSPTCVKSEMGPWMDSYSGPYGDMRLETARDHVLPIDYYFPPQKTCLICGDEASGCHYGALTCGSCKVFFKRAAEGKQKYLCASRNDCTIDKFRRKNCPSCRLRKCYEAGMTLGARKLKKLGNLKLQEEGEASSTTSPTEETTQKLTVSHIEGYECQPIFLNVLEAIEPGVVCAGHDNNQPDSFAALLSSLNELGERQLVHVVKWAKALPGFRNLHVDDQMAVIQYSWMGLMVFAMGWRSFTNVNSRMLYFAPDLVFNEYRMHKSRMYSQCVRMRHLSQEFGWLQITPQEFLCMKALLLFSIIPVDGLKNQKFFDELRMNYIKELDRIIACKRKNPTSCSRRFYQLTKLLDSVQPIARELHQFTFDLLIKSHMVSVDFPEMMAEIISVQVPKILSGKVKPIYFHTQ
# Summary of the method: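 Readout: 488 nm nuclear-to-cytoplasmic fluorescence ratio from imaging of at least 400 cells per image, 16 h post-dose. Reporter is Venus YFP complementation between AR and SRC-1 fusions, stably expressed in HEK293T; activity scored upward relative to DMSO.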
# [11] = molecular target: Androgen Receptor/SRC-1 Co-activator, AR (gene 367) (UniProt P10275); assay: OT_AR_ARSRC1_0480: Odyssey Thera (OT) 8-hour HEK293T Protein-Complementation Assay for Androgen Receptor/SRC-1 Co-activator (AID 2283354);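 further: hits raise the complementation signal above DMSO so AC50 marks enhancers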
# Summary of the method: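 After 8 h dosing, stably expressing HEK293T cells with split-Venus AR/SRC-1 fusions were imaged (488, 635nm). The 488nm N/C ratio per image gave the endpoint, analysed in the positive direction against DMSO.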
# [12] = molecular target: bovine Gamma-Aminobutyric Acid Type A Receptor Agonist (GABAR Agonist), GABRA1 (gene 780973) (UniProt P08219); assay: NVS_LGIC_bGABAR_Agonist: NovaScreen (NVS) Ligand-Gated Ion Channel Assay for bovine Gamma-Aminobutyric Acid Type A Receptor Agonist (GABAR Agonist) (AID 2283338)
# Summary of the method: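 Radioligand binding to bovine cerebellar membranes in agonist format, read by filter-based scintillation counting after 1 h. Primary screen in duplicate at 25 uM, with actives followed in concentration series. Gain of signal versus DMSO.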
# [13] = molecular target: rat Glutamate, MK-801 Agonist Site (GluNMDA_MK801), Grin1 (gene 24408) (UniProt P35439); assay: NVS_LGIC_rGluNMDA_MK801_Agonist: NovaScreen (NVS) Ligand-Gated Ion Channel Assay for rat Glutamate, MK-801 Agonist Site (GluNMDA_MK801) (AID 2283340)
# Summary of the method: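 Rat forebrain membrane preparation; MK-801-site radioligand binding read by filtration and scintillation after 1.5 h. Single-point 25 uM duplicate screen, followed by singleton concentration series to 50 uM max; DMSO baseline.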
# [14] = molecular target: rat Glycine Receptor, Strychnine-sensitive (GlyRStrySens), Glra1 (gene 25674) (UniProt P07727); assay: NVS_LGIC_rGlyRStrySens: NovaScreen (NVS) Ligand-Gated Ion Channel Assay for rat Glycine Receptor, Strychnine-sensitive (GlyRStrySens) (AID 2283341)
# Summary of the method: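 Radioligand displacement on rat spinal cord membranes, 1 hr, filter scintillation read-out. Single-concentration duplicate screen at 25 uM; chemicals meeting threshold (e.g., 30% inhibition) rerun in concentration-response up to 50 uM. Loss of binding fitted versus DMSO.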
# [15] = molecular target: Estrogen receptor (Homo sapiens) (UniProt P03372); assay: NVS_NR_hER: NovaScreen (NVS) Nuclear Receptor Binding Assay for human Estrogen Receptor (ER) (AID 2283348)
# Summary of the method: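 Radiodetection of ligand displacement in a lysate-based, cell-free format using MCF7 extracts, read at 18 hours. Duplicate 25 uM primary testing, then concentration series for actives.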
# [16] = molecular target: bovine Estrogen Receptor (ER), ESR1 (gene 407238) (UniProt P49884); assay: NVS_NR_bER: NovaScreen (NVS) Nuclear Receptor Binding Assay for bovine Estrogen Receptor (ER) (AID 2283345);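 further: actives lower the bound radioligand count which means they displace the ER ligand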
# Chain of bovine Estrogen Receptor (ER), ESR1 (gene 407238) (P49884 whole entry, looked up): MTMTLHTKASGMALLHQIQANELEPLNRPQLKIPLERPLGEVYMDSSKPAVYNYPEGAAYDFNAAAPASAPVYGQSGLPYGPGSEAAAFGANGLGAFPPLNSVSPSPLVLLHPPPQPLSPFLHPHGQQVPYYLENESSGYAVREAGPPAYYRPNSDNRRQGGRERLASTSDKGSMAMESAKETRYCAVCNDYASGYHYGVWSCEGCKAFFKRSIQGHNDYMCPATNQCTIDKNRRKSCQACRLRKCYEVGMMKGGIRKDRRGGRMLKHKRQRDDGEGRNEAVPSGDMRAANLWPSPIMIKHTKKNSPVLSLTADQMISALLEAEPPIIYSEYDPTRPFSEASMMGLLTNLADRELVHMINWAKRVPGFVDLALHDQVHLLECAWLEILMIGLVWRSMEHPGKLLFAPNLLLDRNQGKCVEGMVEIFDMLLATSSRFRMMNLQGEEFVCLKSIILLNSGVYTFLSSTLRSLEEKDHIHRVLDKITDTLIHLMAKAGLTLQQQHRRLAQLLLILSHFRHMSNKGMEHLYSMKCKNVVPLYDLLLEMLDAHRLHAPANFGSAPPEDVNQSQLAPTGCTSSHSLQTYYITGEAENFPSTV
# Summary of the method: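 Displacement of a radioligand from estrogen receptor in bovine uterine membrane preparations; scintillation signal taken at 18 hours, DMSO as baseline. Single-concentration duplicates (25 uM) preceded concentration-response follow-up of actives.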
smiles,measurement,setting,value
CC(=O)N1CCN(c2ccc(OC[C@H]3CO[C@](Cn4ccnc4)(c4ccc(Cl)cc4Cl)O3)cc2)CC1,outcome,[1],inactive
same,outcome,[2],inactive
same,AC50,[3],20.2 µM (active)
same,outcome,[4],inactive
same,outcome,[5],inactive
same,outcome,[6],inactive
CC/C(=C(/CC)c1ccc(O)cc1)c1ccc(O)cc1,AC50,[7],12.4 µM (active)
same,AC50,NCBI gene 100848466,9.68 µM (active)
same,AC50,[8],12.6 µM (active)
same,outcome,[8],inactive
CCCCCCCCCCCC[N+](C)(C)C,AC50,[7],12.2 µM (active)
same,AC50,[9],19.6 µM (active)
same,outcome,[6],inactive
CCCCOC(=O)c1ccc(O)cc1,outcome,NCBI gene 100848466,inactive
same,outcome,[8],inactive
same,outcome,[10],inactive
same,outcome,[11],inactive
same,AC50,[6],4.69 µM (active) and 5.25 µM (active) and 5.52 µM (active)
Cc1ccc(C(C)C)cc1,outcome,[12],inactive
same,outcome,[2],inactive
same,outcome,[4],inactive
NCc1cccc(C2CCN(C(=O)c3ccc(C#Cc4ccccc4F)o3)CC2)c1,AC50,[7],2.9 µM (active)
same,AC50,[13],39.9 µM (active)
same,outcome,[14],inactive
same,AC50,[9],12 µM (active)
same,AC50,[8],32.6 µM (active)
same,outcome,[15],inactive
same,outcome,[2],inactive
same,outcome,[4],inactive
same,AC50,[10],14.6 µM (active)
same,AC50,[11],13.3 µM (active)
same,outcome,[6],inactive
CN(C[C@@H](CC[N+]12CCC(C3CCCCC3)(CC1)CC2)c1ccc(Cl)c(Cl)c1)C(=O)c1cc(C(F)(F)F)cc(C(F)(F)F)c1,AC50,[7],1.48 µM (active)
same,AC50,NCBI gene 100848466,41.5 µM (active)
same,AC50,[15],33 µM (active)
same,outcome,[2],inactive
same,outcome,[4],inactive
same,AC50,[10],21.3 µM (active)
same,AC50,[11],20.9 µM (active)
CCCCCc1ccc(N)cc1,outcome,[16],inactive
same,outcome,[8],inactive
same,outcome,[15],inactive
same,outcome,[2],inactive
same,AC50,[4],67 µM (active) and 67.6 µM (active)
same,outcome,[4],inactive
same,AC50,[5],46.8 µM (active) and 40 µM (active) and 53.9 µM (active)
same,outcome,[5],inactive
same,AC50,[6],65.3 µM (active) and 55.7 µM (active) and 56.6 µM (active)
same,outcome,[6],inactive
